Data on nine compounds can be found in PubChem BioAssay (NCATS).

Records with an inconclusive call do not appear. Calls of active or inactive are those of the source. Unless noted, calls follow the shape of the full dose curve.

A short description of assay [1]: qHTS profiling of the MIPE4 collection as inhibitors of Plasmodium falciparum (3D7) proliferation (AID 743344; call rule not given here;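 also: scaled between DMSO vehicle wells and 0.29 µM artemisinin as full inhibition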). Particulars: P. falciparum 3D7 in erythrocytes, SYBR Green DNA fluorescence, 72 h; at 28.5 µM unless noted. Put shortly:
(§1)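 Erythrocytes infected with P. falciparum (0.3% parasitemia, 2.5% hematocrit) incubated with compounds 72 h at 37 C, 5% CO2. Lysis with saponin/Triton buffer containing SYBR Green I, overnight at room temperature in the dark; DNA fluorescence (485/535 nm) normalised to 0.29 uM artemisinin and DMSO.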
(In general: qHTS replaces the single test concentration by a dilution series.)

A short description of assay [2]: qHTS profiling of the MIPE4 collection as inhibitors of Plasmodium falciparum (DD2) proliferation (AID 743345; call rule not given here). The conditions noted are these: P. falciparum Dd2 in erythrocytes, SYBR Green DNA, 72 h; at 28.5 µM unless noted. Put shortly: as §1
A short description of assay [3]: qHTS profiling of the MIPE4 collection as inhibitors of Plasmodium falciparum (HB3) proliferation (AID 743347; call rule not given here;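 also: plate controls were DMSO vehicle wells for no effect and artemisinin wells for full effect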). Particulars: P. falciparum HB3 in erythrocytes, SYBR Green DNA, 72 h; at 28.5 µM unless noted. The procedure, abridged: as §1
Assay [4] in a line: qHTS for Inhibitors of the Functional Ribonucleoprotein Complex (vRNP) of Lassa (LASV) Arenavirus: LASV Primary Screen - GLuc reporter signal (AID 1347082; calls by dose curve; tested in HEK293 reporter line; also: % is scaled to controls: 0 for no effect and ±100 for the full control effect; nearly all actives have a fitted effect of over 60% in size).
The nature of assay [5]: qHTS for Inhibitors of the Functional Ribonucleoprotein Complex (vRNP) of Lassa (LASV) Arenavirus: Viability assay - alamar blue signal for LASV Primary Screen (AID 1347083; calls by dose curve; tested in HEK293 reporter line; also: % is scaled to controls: 0 for no effect and ±100 for the full control effect; nearly all actives have a fitted effect of over 80% in size).
A short description of assay [6]: qHTS for Inhibitors of the Functional Ribonucleoprotein Complex (vRNP) of Lymphocytic Choriomeningitis Arenaviruses (LCMV): Viability assay - alamar blue signal for LCMV Primary Screen (AID 1347085; calls by dose curve; tested in HEK293 reporter line; also: % is scaled to controls: 0 for no effect and ±100 for the full control effect; nearly all actives have a fitted effect of over 80% in size).
The target of assay [7] is Nucleoprotein (Lymphocytic choriomeningitis virus (strain Armstrong)) (UniProt P09992). Description: qHTS for Inhibitors of the Functional Ribonucleoprotein Complex (vRNP) of Lymphocytic Choriomeningitis Arenaviruses (LCMV): LCMV Primary Screen - GLuc reporter signal (AID 1347086). Also: % is scaled to controls: 0 for no effect and ±100 for the full control effect; nearly all actives have a fitted effect of over 70% in size.
Sequence of Nucleoprotein (Lymphocytic choriomeningitis virus (strain Armstrong)) (P09992 whole entry, looked up): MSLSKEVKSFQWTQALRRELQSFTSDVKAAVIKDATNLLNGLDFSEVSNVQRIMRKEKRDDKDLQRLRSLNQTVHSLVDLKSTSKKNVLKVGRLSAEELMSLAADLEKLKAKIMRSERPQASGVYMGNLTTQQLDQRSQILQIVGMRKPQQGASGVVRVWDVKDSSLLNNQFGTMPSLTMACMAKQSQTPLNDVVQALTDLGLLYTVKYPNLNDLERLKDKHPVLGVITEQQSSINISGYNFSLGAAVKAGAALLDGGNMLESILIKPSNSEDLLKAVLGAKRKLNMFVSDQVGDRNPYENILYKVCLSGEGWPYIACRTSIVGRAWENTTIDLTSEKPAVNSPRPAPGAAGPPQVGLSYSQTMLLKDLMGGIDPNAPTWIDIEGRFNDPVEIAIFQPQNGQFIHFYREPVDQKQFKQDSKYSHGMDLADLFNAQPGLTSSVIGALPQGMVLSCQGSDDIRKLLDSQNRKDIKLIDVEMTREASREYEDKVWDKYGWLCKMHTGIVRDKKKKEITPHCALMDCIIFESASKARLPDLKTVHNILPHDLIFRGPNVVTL
Assay [8] deals with CRL-7250. The assay can be described thus: qHTS assay to identify novel small-molecules to repurpose for Merkel cell carcinoma treatment (AID 1296009; active = well fitted curve in the direction sought with a large enough effect; an effect the other way counts as inactive or inconclusive; also: nearly all actives have a fitted effect of over 60% in size). The conditions noted are these: MCC and control cell lines, CellTiter-Glo viability, 72 h; series mostly up to 92 µM. Put shortly: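 After compound transfer in DMSO, plates were kept 72 hr at 37 degree celsius. Luminescent ATP signal from CellTiter-Glo served as viability measure, normalized against DMSO and no-cell controls.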

The target of assay [9] is Bile acid receptor (Homo sapiens) (UniProt Q96RI1). The assay can be described thus: qHTS assay for small molecule agonists of farnesoid X receptor signaling (AID 588527).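 Also: 0% = vehicle basal and 100% = reference agonist.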 Particulars: HEK293T FXR-UAS-bla, beta-lactamase ratio, 16 h; activation: stronger effect = higher value. The procedure, abridged:
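Agonist-mode beta-lactamase reporter in GeneBLAzer FXR-UAS-bla HEK293T cells, titration up to 92 uM, 16 h exposure at 37 C, CCF4 fluorescence. Response scaled to DMSO (0%) and 100 uM chenodeoxycholic acid (100%), then Hill-fitted for EC50 and efficacy.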

Assay [10] is described as follows: Cytotoxicity counterscreen for inhibitors of SARS-CoV-2 cell entry (AID 1645845). Also: nearly all actives have a fitted effect of over 50% in size. Put shortly:
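48 h compound treatment (after 1 h preincubation), HEK293-ACE2 cells, 37 C/5% CO2; ATP luminescence endpoint; normalized to cell wells and media blanks.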

A short description of assay [11]: Primary qHTS to identify inhibitors of SARS-CoV-2 cell entry (AID 1645846). Also: nearly all actives have a fitted effect of over 45% in size. The conditions noted are these: activity change, negative = inhibition: at 57.1 µM (top of the series) unless noted. Put shortly: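 Inhibition of spike-mediated entry was scored in human ACE2-transfected Expi293F cells. Particles were MLV-pseudotyped with Wuhan-Hu-1 S carrying a 19-aa C-terminal deletion; signal was luciferase after two days, scaled between spike PP and fusion-protein-free PP.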

Assay [12] concerns the target Alpha-galactosidase (Coffea arabica) (UniProt Q42656). Description: Counterscreen for Glucocerebrosidase Inhibitors: qHTS Assay for Coffee Bean alpha-Galactosidase at pH 4.5 (AID 957; active = well fitted curve in the direction sought with a large enough effect; an effect the other way counts as inactive or inconclusive;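 also: plate controls were enzyme alone for no effect and no enzyme for full effect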). The procedure, abridged: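 AC50 values derive from Hill-equation modeling of concentration-response data, normalized to no-enzyme and full-activity controls. The pH 4.5 citrate assay used 2 nM coffee bean enzyme and 80 uM fluorogenic substrate for 20 min.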
Background: A counterscreen serves to expose hits that act by an unwanted route or on another target.

Assay [13] shares this target. Description: Counterscreen for Glucocerebrosidase Inhibitors: qHTS Assay for Coffee Bean alpha-Galactosidase at pH 5.9 (AID 998; active = well fitted curve in the direction sought with a large enough effect; an effect the other way counts as inactive or inconclusive;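 also: plate controls were uninhibited enzyme for no effect and no-enzyme basal signal for full effect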). The procedure, abridged: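 Compounds were titrated from 0.7 nM to 77 uM against green coffee bean alpha-galactosidase (2 nM) using 80 uM fluorogenic 4-methylumbelliferyl substrate. After 20 min at room temperature, reactions were stopped at pH 10 and read by fluorescence.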

Assay [14] can be described thus: Validation screen for inhibitors of Lassa infection (AID 463096). Also: % is scaled to controls: 0 for no effect and ±100 for the full control effect.
Assay [15] in a line: Inducers of the Endoplasmic Reticulum Stress Response (ERSR) in human glioma: Validation (AID 504836; active = well fitted curve in the direction sought with a large enough effect; an effect the other way counts as inactive or inconclusive; also: 0% is about no effect). The procedure, abridged:
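ERSR induction read as luciferase luminescence (Bright-Glo, 10 min at room temperature) in stably transfected human U87-MG glioma cells exposed to compounds for 16 h, using GRP78 as sensor.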

Sequence of Alpha-galactosidase (Coffea arabica) (Q42656 whole entry, looked up): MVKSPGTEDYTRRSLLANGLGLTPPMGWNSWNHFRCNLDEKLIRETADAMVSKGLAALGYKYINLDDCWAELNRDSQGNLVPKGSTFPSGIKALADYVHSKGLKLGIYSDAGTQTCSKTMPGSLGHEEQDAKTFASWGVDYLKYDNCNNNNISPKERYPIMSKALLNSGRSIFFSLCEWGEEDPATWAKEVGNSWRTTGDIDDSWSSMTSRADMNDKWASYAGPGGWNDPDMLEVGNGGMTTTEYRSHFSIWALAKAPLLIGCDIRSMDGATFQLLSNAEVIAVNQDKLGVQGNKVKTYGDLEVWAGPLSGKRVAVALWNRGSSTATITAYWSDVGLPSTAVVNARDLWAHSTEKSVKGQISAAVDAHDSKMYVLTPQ
Sequence of Bile acid receptor (Homo sapiens) (Q96RI1 whole entry, looked up): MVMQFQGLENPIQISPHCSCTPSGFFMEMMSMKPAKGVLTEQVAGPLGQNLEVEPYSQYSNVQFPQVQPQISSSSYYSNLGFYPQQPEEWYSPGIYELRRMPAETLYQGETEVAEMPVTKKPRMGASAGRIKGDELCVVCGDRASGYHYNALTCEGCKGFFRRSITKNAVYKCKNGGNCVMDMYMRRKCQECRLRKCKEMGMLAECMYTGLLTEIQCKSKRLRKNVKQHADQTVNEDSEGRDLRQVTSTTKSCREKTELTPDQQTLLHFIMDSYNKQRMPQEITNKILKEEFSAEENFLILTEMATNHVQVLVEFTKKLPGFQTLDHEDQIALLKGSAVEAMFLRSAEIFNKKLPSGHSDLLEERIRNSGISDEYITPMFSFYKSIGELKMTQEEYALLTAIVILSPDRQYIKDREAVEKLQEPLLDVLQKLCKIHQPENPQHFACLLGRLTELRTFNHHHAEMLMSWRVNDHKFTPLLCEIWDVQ

Take `O=C(O)C(=O)Nc1cccc(C2=NN=N[N]2)c1`: the parasite growth, % of DMSO control in [1] amounted to 82.2%. This compound also showed a parasite growth remaining, % of DMSO control (lower = more inhibition) in assay [2] of 99.9%. The growth, % of control in [3] is 97.2%. For the same compound, the Potency result in assay [4], in assay [5], in assay [6], in assay [7] and in assay [8] was “inactive” throughout.

For `O=C(/C=C/C=C/c1ccc2c(c1)OCO2)N1CCCCC1`, the activation in [9] is 4.73% (inactive). Also, the Potency result in assay [4], in assay [5], in [6], in [7], in assay [10] and in assay [8] was “inactive” each time. Besides, the activity change, negative = inhibition in [11] was -9.28%.

On to `Cc1ccccc1C(C(=O)NC1CCCCC1)N(C(=O)Cn1ccnc1C)c1cccc(F)c1` (configuration not stated), for which the Potency result in assay [4], in [5], in assay [6], in assay [7] and in assay [8] was “inactive” throughout. Also, the activity change, negative = inhibition in assay [11] was -3.95%.

In [2], `OC[C@H]1OC(O)C[C@@H](O)[C@H]1O` (some centres not stated) displayed a parasite growth remaining, % of DMSO control (lower = more inhibition) of 88.2%. Moreover, the Potency result in assay [4], in assay [5], in assay [6], in assay [7], in assay [10] and in [8] was “inactive” in each case. Also, the activity change, negative = inhibition in assay [11] was -3.07%.

Regarding `CCN1C[C@H](C)n2c(c(O)c3c(=O)n(Cc4ccc(F)c(Cl)c4)nc(C(=O)NC)c32)C1=O`, in [1], the parasite growth, % of DMSO control worked out at 43.2%. Besides, the parasite growth remaining, % of DMSO control (lower = more inhibition) in [2] stood at 55.9%. In assay [3], this compound showed a growth, % of control of 48.6%. For the same compound, the Potency result in assay [4], in assay [5], in assay [6], in assay [7] and in assay [8] was “inactive” throughout.

For `O=c1[nH]c(=O)n(C2CCCO2)cc1F` (configuration not stated), the Potency entry in assay [4], in assay [5], in assay [6], in assay [7], in [10] and in [8] was “inactive” throughout. The activity change, negative = inhibition in [11] is -6.03%.

As for `COc1ccccc1N1CCN(CCN(C(=O)C2CCCCC2)c2ccccn2)CC1`, the outcome in [12] and in [13] was inactive. For the same compound, the Potency entry in assay [14], in [4], in [5], in assay [6], in assay [7] and in assay [8] was “inactive” each time.

In assay [2], `Cc1ccc(O)c(C(CCN(C(C)C)C(C)C)c2ccccc2)c1` (configuration not stated) registered a parasite growth remaining, % of DMSO control (lower = more inhibition) of 32%. The Potency entry in assay [4], in assay [5], in [6], in assay [7], in [10] and in [8] was “inactive” throughout.

`O=C(Nc1nc2ccccc2n1CCN1CCOCC1)c1cccc([N+](=O)[O-])c1`: in assay [15], the result was inactive. The Potency result in assay [4], in [5], in assay [6], in [7], in assay [10] and in assay [8] was “inactive” each time.
